From PubChem BioAssay
TWEAK Fn14 block – blocks TWEAK-Fn14 interaction in a reporter cell assay. AID 1159606. inhibition, % at 10 µM. 360,000 compounds, 2% hits. TWEAK-stimulated Fn14 reporter cells, luciferase luminescence, 8 h; in the data active means inhibition above about 50%
HSF1 inh – HSF1 inhibition; activity change, negative = inhibition, % at 7.5 µM (by protocol); NIH3T3-HGL HSE-luciferase, MG132-induced, luminescence 8 h; stronger effect = lower value; 300,000 compounds, 0.77% hits;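 active means more than half of replicate wells show activity change below -50%, luminescence cut by over half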;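 further: luciferase reports HSF-1 transcriptional activity via heat shock element; 0% = median of DMSO wells and -100% = zero luminescence signal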
HSF-1 act – increases HSF-1 driven luciferase reporter signal. NIH3T3-HGL HSF-1 luciferase reporter, MG132, 8 h; 100% = twice DMSO control signal. activation, % at 9 µM. 300,000 compounds, 1.7% hits. AID 504408;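 active means mean replicate activation of at least 50% with a set share of replicates each reaching 50%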;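 further: 0% = median of the neutral control wells and 100% = twice that signal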
LMP1 NFkB inh – Epstein-Barr LMP1 NF-kappaB reporter inhibition; AID 504558; 350,000 compounds, 0.69% hits; LMP1-induced NF-kappaB luciferase reporter cells, luminescence; inhibition, % at 12.5 µM; in the data active means inhibition above about 41%;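 further: 0% = neutral control wells and 100% = reference inhibitor control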
TROY NFkB inh – inhibitors of TROY-dependent NF-kB signaling | 360,000 compounds, 0.98% hits | inhibition, % at 10 µM | Q293 LMP1-TROYcd NF-kB luciferase reporter, 4 h;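 active means compounds whose plate-normalised and pattern-corrected inhibition of the luciferase reporter signal at the single screening dose is 50% or more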
HSP90 inh – HSP90 refolding inhibition in rabbit reticulocyte lysate; luciferase refolding luminescence, 3 h; inhibition, % at 5.6 µM; 290,000 compounds, 0.91% hits;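 active means inhibition above the screen-wide mean plus 3 SD, computed separately per campaign, cut at about 16% in these data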;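 further: 0% = DMSO wells and 100% = 60 µM geldanamycin wells; inhibitors lower the luminescence because luciferase stays unfolded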
Starred values were filed as active, the others as inactive; ? = inconclusive; · = not tested or not shown. In the library only some 4.7% were active in any assay of this set; here they are far more common.

SMILES | TWEAK Fn14 block | HSF1 inh | HSF-1 act | LMP1 NFkB inh | TROY NFkB inh | HSP90 inh
O=C(NCCCN1CCCC1=O)C(=O)NCC1OCCN1S(=O)(=O)c1cc(F)ccc1F (stereo not given) | 13 | · | · | -5 | -6 | ·
COc1cccc(CNC(=O)[C@@H]2CCCN2C(=O)[C@H]2CCCCN2C(=O)c2ccccc2)c1 | -2 | · | · | · | 1 | ·
COc1ccc(CN=C(N)N=C(N)N)cc1Cl | -2 | -6 | 5 | 1 | -7 | 1
CC(=O)c1cccc(NC(=O)CSc2nc(C3CC3)nc3ccccc23)c1 | 58* | 8 | 9 | 7 | 40 | 3
Cc1cccc(C(=O)NC(=S)Nc2ccc(S(=O)(=O)N3CCCCC3)cc2)c1 | 51* | -4 | -4 | 2 | 2 | 3
COC(=O)c1cccc(NC(=O)c2cc3ccccc3o2)c1 | 102* | -21 | -34 | -21 | 69* | 16
Cc1ccc(-c2noc(=O)n2CC(=O)c2ccc(Cl)cc2)cc1 | 11 | -19 | -31 | -6 | 1 | 2
COc1cc(OC)c2c(-c3cccc(-c4ccc(CO)cc4)c3)cc(=O)oc2c1 | 75* | · | · | 10 | 41 | ·
Oc1cccc2ccc(Nc3ccccn3)nc12 | -11 | ? | -52 | 75* | 0 | -1
Cc1ccc(S(=O)(=O)N2CCN(C(=O)c3ccccc3OCc3c(C)noc3C)CC2)cc1C | -1 | 2 | 4 | -3 | 39 | ·
CCOC(=O)Nc1sc2c(c1C#N)CCC(C)C2 (stereo not given) | -28 | 21 | 33 | -14 | -72 | 2
CC1(C)CC(=O)C2=C(C1)NC1=C(C(=O)c3ccccc31)C2c1cccnc1 (stereo not given) | 3 | 4 | 10 | 3 | 15 | 0
O=C(N/N=C/C=C\c1ccccc1[N+](=O)[O-])c1cc(-c2ccc3ccccc3c2)n[nH]1 | 2 | 14 | 64* | -44 | -2 | -2
Nc1ccn([C@@H]2O[C@H](C(=O)N3CCCN(Cc4ccccc4F)CC3)[C@@H](O)[C@H]2O)c(=O)n1 | -4 | · | · | · | 1 | ·
FC(F)(F)c1cccc(NC(=S)NNC(=S)NCc2ccccc2)c1 | -57 | 8 | 16 | 0 | -20 | -3
CCC(C)N1C(=O)CCC1C(=O)N1CCN(c2ccc(F)cc2)CC1 (stereo not given) | -4 | -5 | 0 | 64* | -17 | 0
COC(=O)c1ccccc1NC(=O)c1ccc(-c2ccc(Br)cc2)o1 | 77* | -48 | -57 | -28 | 81* | 12
Cc1ccccc1Nc1nc(N)nc(COC(=O)c2ccc(O)cc2)n1 | -21 | 1 | 5 | -4 | -16 | -6
Cc1cc(OCC(=O)OCC(=O)N2CCCCC2)ccc1Cl | 8 | · | · | -6 | 11 | ·
COc1cc2c3c(c1OC)C1(C=CC(=O)C=C1)CC3N(C(=O)CCC(=O)O)CC2 (stereo not given) | -7 | -4 | -3 | 2 | -6 | -2
CCOC(=O)C(c1nc2ccccc2[nH]1)n1c(-c2ccccn2)nc2ccccc21 (stereo not given) | 13 | · | · | · | -54 | ·
O=S1(=O)N[C@@H](Cc2ccccc2)COc2cc(N3CCC[C@H]3CO)ccc21 | -13 | · | · | · | 9 | ·
COc1ccc2c(COC(=O)CCS(=O)(=O)c3ccc(C)cc3)cc(=O)oc2c1 | -15 | -73* | -79 | -4 | 15 | ·
NC(=O)c1cc([N+](=O)[O-])ccc1NCc1ccc(N)cc1 | 84* | · | · | 49* | 67* | ·
CCOc1ccccc1-c1ccc(C(=O)NCc2ccc(Cl)cc2)o1 | 4 | · | · | · | 16 | ·
CC(=O)NCCC(=O)Nc1nc(-c2cccs2)c(-c2cccs2)s1 | 0 | 133 | 182* | 6 | -16 | -9
Cc1ccc(NCC(=O)N/N=C\c2ccc[nH]2)cc1 | 89* | -20 | -23 | · | 69* | 2
Cc1ccc2nc(-c3ccc(NC(=O)CSc4nc(N)cc(=O)[nH]4)cc3)sc2c1 | -7 | 12 | -4 | -14 | -19 | -2
COc1cc(C(=O)NCc2ccccc2)ccc1OC(F)F | 32 | -7 | -10 | -3 | 5 | -2
O=C(Nc1ccc2c(c1)OCO2)c1cc(C2CCCCN2S(=O)(=O)Cc2ccccc2)on1 (stereo not given) | 9 | · | · | · | 64* | ·
